Measured values published in the supplement of paper PMC10849652.
Of roughly 8,800 targets only a part is listed; those with a hit were picked by preference. About 0.5% of all pairs of compound and target were hits. Unmarked numbers belong to inactive results.

Columns and labels:
Assay in all cases: log2 fold change, soluble protein after heating vs DMSO (PISA); higher = thermal stabilisation; K562 lysate, 10 uM; active = over 0.2 and 3.5 SD of the protein, either way, in both replicates (recomputed)
vemurafenib = compound: CCCS(=O)(=O)Nc1ccc(F)c(C(=O)c2c[nH]c3ncc(-c4ccc(Cl)cc4)cc23)c1F [vemurafenib]
How it was run: (§1)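 Values give the log-two fold change in thermal stability against solvent controls, from duplicates. Crude K562 extract at 1 mg/mL protein, made by dounce homogenisation in PBS pH 7.4 with 1 mM MgCl2, was treated with 10 μM compound for 30 min. After 3 min heating across 48°C-58°C, aliquots were pooled, adjusted to 0.5% NP-40 at 4°C and centrifuged at 21,000xg for 90 min. The supernatant was measured by TMTpro 16plex LC-MS/MS with channel sums equalised.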

[1] = compound: CCCS(=O)(=O)Nc1ccc(F)c(C(=O)c2c[nH]c3ncc(Cl)cc23)c1F
How it was run: as §1

barasertib = compound: CCN(CCCOc1ccc2c(Nc3cc(CC(=O)Nc4cccc(F)c4)[nH]n3)ncnc2c1)CCOP(=O)(O)O [barasertib]
How it was run: as §1

[2] = compound: CC[C@@H]1C(=O)N(C)c2cnc(Nc3ccc(C(=O)NC4CCN(C)CC4)cc3OC)nc2N1C1CCCC1
How it was run: as §1

volasertib = compound: CC[C@@H]1C(=O)N(C)c2cnc(Nc3ccc(C(=O)N[C@H]4CC[C@H](N5CCN(CC6CC6)CC5)CC4)cc3OC)nc2N1C(C)C [volasertib]
How it was run: as §1

[3] = compound: CCn1c(C(=O)N(C2CC2)C2CC2)cc2c3c(ncn3C)c(Nc3cc(C)n(C)n3)nc21
How it was run: as §1

[4] = compound: CCn1cc(-c2ccnc3[nH]c(-c4cccc(CN(C)C)c4)cc23)c(-c2ccc(NC(=O)N(C)C)cc2)n1
How it was run: as §1

[5] = compound: CN1CCC(CNc2ccc3ncc(-c4cccc(OC(F)(F)F)c4)n3n2)CC1
How it was run: as §1

saracatinib = compound: CN1CCN(CCOc2cc(OC3CCOCC3)c3c(Nc4c(Cl)ccc5c4OCO5)ncnc3c2)CC1 [saracatinib]
How it was run: as §1

sotrastaurin = compound: CN1CCN(c2nc(C3=C(c4c[nH]c5ccccc45)C(=O)NC3=O)c3ccccc3n2)CC1 [sotrastaurin]
How it was run: as §1

UniProt Q8NEM2, sequence (Q8NEM2 whole entry, looked up): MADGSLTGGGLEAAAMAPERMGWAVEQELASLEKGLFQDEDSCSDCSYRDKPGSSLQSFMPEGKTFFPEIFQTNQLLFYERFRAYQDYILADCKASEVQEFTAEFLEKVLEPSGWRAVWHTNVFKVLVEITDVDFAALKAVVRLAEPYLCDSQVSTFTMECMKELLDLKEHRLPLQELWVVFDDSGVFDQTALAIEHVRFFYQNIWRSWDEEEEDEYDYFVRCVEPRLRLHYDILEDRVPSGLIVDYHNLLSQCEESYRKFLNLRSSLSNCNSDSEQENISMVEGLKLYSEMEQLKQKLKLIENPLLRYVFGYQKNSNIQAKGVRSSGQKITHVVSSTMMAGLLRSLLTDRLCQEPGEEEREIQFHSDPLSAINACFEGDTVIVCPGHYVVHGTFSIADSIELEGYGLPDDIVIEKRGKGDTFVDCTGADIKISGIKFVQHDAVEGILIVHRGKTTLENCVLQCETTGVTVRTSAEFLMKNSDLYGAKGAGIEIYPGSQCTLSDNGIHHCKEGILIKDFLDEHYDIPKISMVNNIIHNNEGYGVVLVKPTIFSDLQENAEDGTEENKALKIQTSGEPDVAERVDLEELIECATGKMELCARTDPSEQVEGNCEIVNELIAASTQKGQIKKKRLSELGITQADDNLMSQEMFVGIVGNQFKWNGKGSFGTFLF
UniProt P08047, sequence (P08047 whole entry, looked up): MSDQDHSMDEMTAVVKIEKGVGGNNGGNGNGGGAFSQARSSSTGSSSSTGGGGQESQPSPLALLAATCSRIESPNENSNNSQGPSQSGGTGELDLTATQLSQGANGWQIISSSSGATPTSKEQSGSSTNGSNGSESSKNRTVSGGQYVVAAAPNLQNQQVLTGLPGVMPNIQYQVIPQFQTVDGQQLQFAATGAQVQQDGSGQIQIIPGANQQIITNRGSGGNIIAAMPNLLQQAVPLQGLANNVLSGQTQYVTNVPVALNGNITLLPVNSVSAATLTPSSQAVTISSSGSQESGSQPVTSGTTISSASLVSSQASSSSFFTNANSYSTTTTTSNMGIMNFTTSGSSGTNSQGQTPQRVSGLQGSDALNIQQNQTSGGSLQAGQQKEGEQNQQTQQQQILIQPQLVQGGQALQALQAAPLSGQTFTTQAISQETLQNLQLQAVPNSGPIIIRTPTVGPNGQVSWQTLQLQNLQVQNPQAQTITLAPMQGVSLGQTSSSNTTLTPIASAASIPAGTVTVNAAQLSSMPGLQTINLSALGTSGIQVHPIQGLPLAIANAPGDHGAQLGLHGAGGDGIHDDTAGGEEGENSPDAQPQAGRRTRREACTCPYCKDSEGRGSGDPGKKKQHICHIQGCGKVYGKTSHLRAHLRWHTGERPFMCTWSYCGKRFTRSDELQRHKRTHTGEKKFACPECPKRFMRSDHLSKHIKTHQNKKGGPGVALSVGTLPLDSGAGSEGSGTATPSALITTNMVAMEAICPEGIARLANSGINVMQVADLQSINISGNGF
UniProt Q16594, sequence (Q16594 whole entry, looked up): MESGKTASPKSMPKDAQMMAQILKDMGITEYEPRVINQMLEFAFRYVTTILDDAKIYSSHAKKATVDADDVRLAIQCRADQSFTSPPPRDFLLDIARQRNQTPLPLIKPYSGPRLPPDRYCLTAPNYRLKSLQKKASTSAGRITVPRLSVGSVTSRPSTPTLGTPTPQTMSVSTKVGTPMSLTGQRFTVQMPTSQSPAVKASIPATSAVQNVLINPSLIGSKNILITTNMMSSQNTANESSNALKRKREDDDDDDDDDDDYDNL
UniProt P53985, sequence (P53985 whole entry, looked up): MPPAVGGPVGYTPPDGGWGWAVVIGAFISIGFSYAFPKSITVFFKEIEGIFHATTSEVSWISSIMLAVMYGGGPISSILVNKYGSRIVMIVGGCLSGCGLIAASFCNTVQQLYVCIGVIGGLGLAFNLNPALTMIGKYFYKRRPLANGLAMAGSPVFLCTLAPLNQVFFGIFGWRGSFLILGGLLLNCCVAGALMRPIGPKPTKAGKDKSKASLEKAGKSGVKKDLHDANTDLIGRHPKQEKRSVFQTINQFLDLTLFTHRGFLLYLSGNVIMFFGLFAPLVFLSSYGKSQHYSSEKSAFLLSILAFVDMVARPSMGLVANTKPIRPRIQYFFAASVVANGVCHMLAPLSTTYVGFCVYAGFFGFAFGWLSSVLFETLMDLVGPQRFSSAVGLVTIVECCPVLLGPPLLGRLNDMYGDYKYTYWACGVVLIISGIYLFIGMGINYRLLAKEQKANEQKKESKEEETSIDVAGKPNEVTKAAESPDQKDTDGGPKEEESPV
UniProt Q6KCM7, sequence (Q6KCM7 whole entry, looked up): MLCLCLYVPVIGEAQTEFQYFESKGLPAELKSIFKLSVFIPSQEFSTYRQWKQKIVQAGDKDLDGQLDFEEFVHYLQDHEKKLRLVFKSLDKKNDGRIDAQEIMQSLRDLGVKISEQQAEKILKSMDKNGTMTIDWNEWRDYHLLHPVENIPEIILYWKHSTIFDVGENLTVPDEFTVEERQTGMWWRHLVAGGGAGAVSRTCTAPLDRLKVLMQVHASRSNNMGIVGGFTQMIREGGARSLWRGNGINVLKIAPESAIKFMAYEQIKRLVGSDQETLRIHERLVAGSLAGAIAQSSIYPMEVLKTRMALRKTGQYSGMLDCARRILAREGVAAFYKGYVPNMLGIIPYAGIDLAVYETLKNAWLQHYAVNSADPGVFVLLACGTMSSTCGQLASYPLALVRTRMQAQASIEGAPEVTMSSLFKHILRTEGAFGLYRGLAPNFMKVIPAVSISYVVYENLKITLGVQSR
UniProt Q15506, sequence (Q15506 whole entry, looked up): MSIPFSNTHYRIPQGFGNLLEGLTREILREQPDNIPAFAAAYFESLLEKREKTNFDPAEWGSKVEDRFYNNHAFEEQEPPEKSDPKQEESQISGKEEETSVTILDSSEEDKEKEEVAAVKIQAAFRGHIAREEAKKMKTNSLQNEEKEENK
UniProt P35270, sequence (P35270 whole entry, looked up): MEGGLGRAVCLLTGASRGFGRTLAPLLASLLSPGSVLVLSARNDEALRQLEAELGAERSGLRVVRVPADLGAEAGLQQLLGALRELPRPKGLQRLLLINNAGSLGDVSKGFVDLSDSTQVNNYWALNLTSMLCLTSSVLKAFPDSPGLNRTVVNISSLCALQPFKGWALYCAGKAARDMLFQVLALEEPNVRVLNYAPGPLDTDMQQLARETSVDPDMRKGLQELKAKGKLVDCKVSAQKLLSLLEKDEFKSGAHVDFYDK
UniProt Q8N1S5, sequence (Q8N1S5 whole entry, looked up): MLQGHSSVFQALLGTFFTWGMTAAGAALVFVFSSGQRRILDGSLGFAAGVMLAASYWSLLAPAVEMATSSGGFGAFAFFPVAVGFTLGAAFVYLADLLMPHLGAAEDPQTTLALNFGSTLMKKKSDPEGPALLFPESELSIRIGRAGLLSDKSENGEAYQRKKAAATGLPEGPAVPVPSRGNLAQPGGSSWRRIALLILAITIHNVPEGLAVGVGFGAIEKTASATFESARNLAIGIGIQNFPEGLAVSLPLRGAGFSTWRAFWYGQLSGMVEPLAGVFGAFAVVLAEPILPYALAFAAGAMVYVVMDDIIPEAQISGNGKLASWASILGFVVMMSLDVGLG
UniProt Q96SB4, sequence (Q96SB4 whole entry, looked up): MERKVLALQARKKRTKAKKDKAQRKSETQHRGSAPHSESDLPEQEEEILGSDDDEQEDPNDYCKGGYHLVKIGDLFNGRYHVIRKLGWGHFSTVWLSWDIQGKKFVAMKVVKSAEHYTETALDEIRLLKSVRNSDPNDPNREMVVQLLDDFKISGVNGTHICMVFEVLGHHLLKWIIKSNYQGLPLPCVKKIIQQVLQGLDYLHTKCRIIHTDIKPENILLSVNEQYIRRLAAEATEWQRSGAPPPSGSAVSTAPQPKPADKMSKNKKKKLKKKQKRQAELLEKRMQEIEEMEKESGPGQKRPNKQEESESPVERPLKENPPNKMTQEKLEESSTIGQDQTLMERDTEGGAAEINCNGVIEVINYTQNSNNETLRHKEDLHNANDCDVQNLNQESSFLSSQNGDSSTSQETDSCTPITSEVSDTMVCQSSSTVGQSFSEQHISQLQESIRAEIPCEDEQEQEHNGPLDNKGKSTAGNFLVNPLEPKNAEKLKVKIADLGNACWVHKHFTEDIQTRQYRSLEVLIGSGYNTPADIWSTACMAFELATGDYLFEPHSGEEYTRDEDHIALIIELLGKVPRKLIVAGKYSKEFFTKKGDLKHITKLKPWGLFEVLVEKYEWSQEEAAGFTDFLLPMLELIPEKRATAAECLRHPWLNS
UniProt Q13573, sequence (Q13573 whole entry, looked up): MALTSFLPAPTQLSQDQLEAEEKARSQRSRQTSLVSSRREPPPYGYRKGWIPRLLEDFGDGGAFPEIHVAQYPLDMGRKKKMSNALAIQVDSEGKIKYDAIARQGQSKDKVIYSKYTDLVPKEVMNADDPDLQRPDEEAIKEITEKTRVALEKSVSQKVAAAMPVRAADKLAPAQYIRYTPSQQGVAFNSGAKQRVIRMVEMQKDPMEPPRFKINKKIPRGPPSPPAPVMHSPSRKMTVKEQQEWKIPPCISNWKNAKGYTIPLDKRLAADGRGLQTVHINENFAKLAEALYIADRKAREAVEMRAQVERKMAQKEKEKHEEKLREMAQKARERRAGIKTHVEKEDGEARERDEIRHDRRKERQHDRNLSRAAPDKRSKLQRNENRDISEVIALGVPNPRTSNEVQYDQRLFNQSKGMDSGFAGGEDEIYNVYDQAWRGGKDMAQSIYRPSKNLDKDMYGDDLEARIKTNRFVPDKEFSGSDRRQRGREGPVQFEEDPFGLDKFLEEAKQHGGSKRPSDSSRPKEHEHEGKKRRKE
UniProt O60225, sequence (O60225 whole entry, looked up): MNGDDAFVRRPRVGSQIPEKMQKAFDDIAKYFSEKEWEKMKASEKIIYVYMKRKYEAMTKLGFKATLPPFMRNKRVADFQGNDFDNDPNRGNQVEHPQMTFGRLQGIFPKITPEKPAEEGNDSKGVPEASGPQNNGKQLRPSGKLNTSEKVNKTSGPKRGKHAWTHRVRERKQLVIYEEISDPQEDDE

Row | Target | log2 fold change (vemurafenib) | log2 fold change [1] | log2 fold change (barasertib) | log2 fold change [2] | log2 fold change (volasertib) | log2 fold change [3] | log2 fold change [4] | log2 fold change [5] | log2 fold change (saracatinib) | log2 fold change (sotrastaurin)
1 | SPA17 (UniProt Q15506) | -0.013 | -0.004 | 0.021 | 0.005 | 0.09 | 0.022 | -0.639 (active) | 0.245 | 0.004 | 0.021
2 | SLC39A11 (UniProt Q8N1S5) | -0.082 | 0.073 | -0.126 | 0.067 | 0.011 | 0.028 | -0.043 | 0.147 | -0.108 | -0.009
3 | SP1 (UniProt P08047) | -0.115 | 0.056 | 0.045 | 0.015 | 0.043 | -0.008 | -0.061 | 0.019 | 0.037 | -0.154
4 | SLC25A25 isoform 3 (UniProt Q6KCM7) | -0.011 | -0.012 | 0.004 | 0.012 | 0.03 | 0.007 | -0.012 | -0.053 | 0.016 | -0.016
5 | TARDBP (UniProt Q13148) | 0.027 | 0.016 | 0.151 | 0.007 | -0.125 | 0.169 | -0.008 | -0.069 | 0.058 | -0.032
6 | TAF6L (UniProt Q9Y6J9) | -0.029 | 0.035 | -0.05 | -0.245 (active) | -0.007 | -0.015 | 0.018 | 0.022 | 0.029 | 0.05
7 | SHCBP1 (UniProt Q8NEM2) | -0.016 | 0.003 | 0.041 | -0.041 | -0.044 | 0.027 | -0.091 | 0.022 | 0.027 | 0.019
8 | SRPK1 (UniProt Q96SB4) | 0.003 | 0.029 | -0.014 | 0.093 | -0.01 | 0.008 | 0.055 | -0.072 | 0.012 | 0.021
9 | STK25 (UniProt O00506) | -0.018 | -0.005 | 0.017 | -0.034 | -0.078 | -0.042 | -0.037 | 0.016 | -0.026 | 0.022
10 | SNW1 (UniProt Q13573) | 0.019 | 0.01 | -0.019 | 0.07 | -0.021 | 0 | 0.191 | -0.037 | 0.016 | -0.037
11 | SSX5 isoform 2 (UniProt O60225) | 0.143 | 0.062 | -0.065 | -0.188 | 0.013 | 0.031 | -0.926 (active) | 0.049 | – | –
12 | SLC16A1 (UniProt P53985) | 0.026 | -0.015 | -0.051 | 0.07 | 0.043 | -0.034 | -0.419 (active) | 0.256 (active) | -0.003 | 0.02
13 | TAF9 (UniProt Q16594) | -0.028 | -0.092 | -0.001 | -0.031 | 0.063 | 0.002 | 0.238 (active) | -0.006 | 0.056 | -0.001
14 | SPR (UniProt P35270) | 0.01 | 0.026 | -0.013 | -0.014 | -0.003 | -0.024 | 0.158 | -0.028 | 0.093 | -0.047
